PubChem BioAssay (NCI)
Compounds without any hit were thinned out: in the full panel of roughly 83,000, 20% have a hit.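 Testing used 96-well plates and a 48-hour single-concentration exposure. Example: -40 means 40% of the starting cells died.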 Calls of active or inactive are those of the source. The calls were made as follows: active = growth percent below 10; inactive = the rest.

Key:
Assay in all cases: NCI-60 one-dose screen, 48 h (100 = growth as untreated, 0 = no growth, -100 = all killed)
Conditions in all cases: 10 µM unless noted
[1] = test system: RPMI-8226 leukemia
[2] = test system: OVCAR-8 ovarian
[3] = test system: OVCAR-5 ovarian
[4] = test system: OVCAR-4 ovarian
[5] = test system: SK-OV-3 ovarian
[6] = test system: IGROV1 ovarian
[7] = test system: OVCAR-3 ovarian
[8] = test system: HS 578T breast
[9] = test system: NCI/ADR-RES ovarian
[10] = test system: T-47D breast
[11] = test system: BT-549 breast
[12] = test system: MDA-MB-435 melanoma
[13] = test system: SW-620 colon
[14] = test system: MCF7 breast
[15] = test system: HCT-116 colon
[16] = test system: HCC-2998 colon
[17] = test system: KM12 colon

Measured: growth

O=c1[nH]nc(-c2ccccc2)c2sc(NC(=S)Nc3ccc(Cl)cc3)nc12
inactive: [1] 87.8% | [2] 89.6% | [3] 98.6% | [4] 91.6% | [5] 62.3% | [6] 94.2% | [7] 97.5% | [8] 102% | [9] 95.3% | [10] 59% | [11] 92.6% | [12] 103% | [13] 98.1% | [14] 74.9% | [15] 87.8% | [16] 107% | [17] 90%

CCC1S/C(=N\N=C(/C)c2ccc[nH]2)N(c2ccccc2)C1=O (centres undefined)
inactive: [1] 57.5% | [2] 90.2% | [3] 99.3% | [4] 104% | [5] 123% | [7] 89.7% | [8] 124% | [9] 85.2% | [10] 122% | [11] 126% | [12] 104% | [13] 92.8% | [14] 117% | [15] 91.6% | [16] 104% | [17] 112%
active: [6] -48.7%

CCCCC(=O)Nc1c(C(=O)Nc2ccccc2)sc2nc3c(cc12)C(OC(=O)CCCC)CCC3 (centres undefined)
inactive: [1] 48.9% | [2] 84.7% | [3] 111% | [4] 36.7% | [5] 108% | [6] 99.8% | [7] 102% | [8] 89.5% | [9] 79.3% | [10] 79% | [11] 85.4% | [12] 108% | [13] 50.1% | [14] 82.9% | [15] 101% | [16] 101% | [17] 99.9%

COc1cc(-c2nn(-c3ccc(Br)cc3)cc2CO)ccc1O
inactive: [1] 84.6% | [2] 94.9% | [3] 101% | [4] 94.7% | [5] 105% | [6] 115% | [7] 103% | [8] 88.9% | [9] 99.3% | [10] 80.3% | [11] 89.6% | [12] 108% | [13] 104% | [14] 92.1% | [15] 92.6% | [16] 104% | [17] 91.7%

COc1cc(NC(=O)Nc2cnc(Nc3ccc(N4CCOCC4)cc3)nc2Oc2ccc(F)cc2)cc(OC)c1
inactive: [1] 81.3% | [2] 73.4% | [3] 113% | [4] 60% | [5] 102% | [6] 94.2% | [7] 97.8% | [8] 85.7% | [9] 95.4% | [10] 53.5% | [11] 98.2% | [12] 88.3% | [13] 82.7% | [14] 91% | [16] 101% | [17] 92.4%
active: [15] 6.9%

Cn1c2c(c3ccc(-c4ccn[nH]4)cc3c1=O)C(=O)c1ccccc1-2
inactive: [2] 29.4% | [3] 86% | [4] 74% | [5] 74.2% | [6] 45.6% | [7] 60.3% | [8] 85.8% | [9] 53.2% | [10] 32.2% | [11] 50.5% | [12] 77.6% | [13] 31.1% | [15] 21.9% | [16] 79.8% | [17] 15.7%
active: [1] -11.6% | [14] 9.04%

COCCOC(=O)COc1ccc(OC)cc1
inactive: [1] 97.3% | [2] 101% | [3] 104% | [4] 94.2% | [5] 112% | [6] 101% | [7] 95.4% | [8] 101% | [9] 104% | [10] 120% | [11] 103% | [12] 89.8% | [13] 93.5% | [14] 97.3% | [15] 106% | [16] 111% | [17] 100%

Nc1cccc(C(=O)Nc2ccc3c(O)c(N=Nc4ccc(N=Nc5ccc(S(=O)(=O)O)cc5)cc4)c(S(=O)(=O)O)cc3c2)c1
inactive: [1] 98.2% | [2] 107% | [3] 109% | [4] 94.3% | [5] 101% | [6] 97.8% | [7] 102% | [8] 103% | [9] 112% | [10] 83.8% | [11] 98.6% | [12] 105% | [13] 107% | [14] 97.2% | [15] 95% | [16] 114% | [17] 108%

CCCNc1nc(C)[nH]c(=O)c1S
inactive: [1] 87.4% | [2] 105% | [3] 113% | [4] 105% | [5] 134% | [6] 102% | [7] 106% | [8] 137% | [9] 109% | [10] 98.6% | [11] 113% | [12] 105% | [13] 121% | [14] 111% | [15] 108% | [16] 112% | [17] 107%

C[C@H](Oc1cc(-c2cnn(C3CCNCC3)c2)cnc1N)c1c(Cl)ccc(F)c1Cl
inactive: [1] 23.3% | [2] 77.7% | [3] 94.3% | [4] 66.7% | [5] 87.2% | [6] 71.9% | [7] 72.3% | [8] 56.5% | [9] 85.1% | [10] 55.7% | [11] 75.7% | [12] 66.1% | [13] 79.5% | [14] 37.6% | [15] 31.9% | [16] 66% | [17] 50.6%

C=CCn1c(SCC(=O)Nc2ccc(C(=O)/C=C/c3cc(OC)c(OC)c(OC)c3)cc2)nnc1-c1ccccc1
active: [1] 5.73%
inactive: [2] 86.8% | [3] 128% | [4] 111% | [5] 110% | [6] 86.9% | [7] 82.3% | [8] 102% | [9] 102% | [10] 78.8% | [11] 95.5% | [12] 50% | [13] 73.2% | [14] 13.6% | [15] 15.8% | [16] 108% | [17] 54.4%

COc1cc(N=Nc2cc(S(=O)(=O)O)cc3cc(S(=O)(=O)O)cc(O)c23)c(C)cc1N=Nc1c(S(=O)(=O)O)cc2cc(Nc3ccccc3)ccc2c1O
inactive: [1] 103% | [2] 106% | [3] 111% | [4] 97.8% | [5] 102% | [6] 96.6% | [7] 97.2% | [8] 108% | [9] 110% | [10] 93.4% | [11] 103% | [12] 109% | [13] 108% | [14] 103% | [15] 98.4% | [16] 105% | [17] 102%

Cn1nc(C(F)(F)F)c(-c2cc(C(F)(F)F)cc(C(F)(F)F)c2)c1-c1ccc(OCc2ccc(Cl)cc2)cc1O
inactive: [3] 29.1% | [4] 20.7% | [6] 31.4% | [12] 11.4% | [13] 13.1%
active: [1] -14.5% | [2] 8.36% | [5] -13.5% | [7] 7.02% | [8] 4.39% | [9] 1.98% | [10] -11.6% | [11] 2.72% | [14] 3.01% | [15] 3.65% | [16] 5.78% | [17] 5.04%

COC(=O)/C=C1\SC(=Nc2ccc(F)cc2)N(CCc2c[nH]c3ccccc23)C1=O
inactive: [1] 93.8% | [2] 87.5% | [3] 110% | [4] 106% | [5] 102% | [6] 98.5% | [7] 104% | [8] 108% | [9] 95.8% | [10] 91.3% | [11] 88.4% | [12] 114% | [13] 106% | [14] 74.9% | [15] 87.8% | [16] 102% | [17] 100%

Cc1c(O)c(=O)ccn1-c1nc2ccccc2s1
inactive: [1] 96.8% | [2] 85.4% | [3] 98.7% | [4] 97.7% | [5] 99% | [6] 109% | [7] 100% | [8] 95% | [9] 57.1% | [10] 92.4% | [11] 93.4% | [12] 99.7% | [13] 94.9% | [14] 98.6% | [15] 95.8% | [16] 114% | [17] 98.5%

C#C[C@@]1(O)[C@@H](CO)O[C@@H](n2cnc3c(-c4ccccc4)ncnc32)[C@@H]1O
inactive: [1] 106% | [2] 107% | [3] 101% | [4] 98.5% | [5] 105% | [6] 106% | [7] 107% | [8] 113% | [9] 102% | [10] 84% | [11] 102% | [12] 100% | [13] 111% | [14] 82.1% | [15] 99.8% | [16] 103% | [17] 106%

NC(=O)c1ccc(C2C3=C(CCCC3=O)OC3=C2C(=O)c2ccccc2C3=O)cc1 (centres undefined)
inactive: [1] 18.6% | [3] 96.4% | [5] 104% | [8] 67.1% | [9] 79.8% | [11] 81.4% | [13] 12% | [16] 77.7% | [17] 44.1%
active: [2] -1.42% | [4] -12.8% | [6] 8.86% | [7] -20.4% | [10] -1.02% | [12] -87.4% | [14] -28.8% | [15] 1.17%
